# EP2 antag: human EP2 receptor antagonists, primary screen, TR-FRET cAMP, C6 glioma cells; AID 1422, 2008; Prostaglandin E2 receptor EP2 subtype (Homo sapiens), P43116; 260,000 tested, 0.52% active; C6 glioma cells expressing human EP2; cells stimulated with saturating PGE2; inhibition, % at 25 µM;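 active = percent inhibition above 40 after rounding to a whole number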;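 note: rat C6 glioma host cells with rolipram phosphodiesterase inhibitor present; the protocol text gives 20 µM as final concentration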
# p97 ATPase inh: inhibitors of human p97 ATPase, primary screen, biochemical. recombinant p97 ATPase, Kinase-Glo ATP luminescence, 3 h. Transitional endoplasmic reticulum ATPase (Homo sapiens), P55072. inhibition, % at 8 µM. AID 1481, 2009. 220,000 tested, 0.42% active; in the data active = inhibition above about 15%;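 note: 0% = DMSO vehicle and 100% = wells lacking enzyme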
# Arbovirus anti: antivirals against arbovirus infection, primary screen, cell-based, full library, 10K replicate subset. arbovirus infection cell-based antiviral screen. inhibition, % at 10 µM. 200,000 tested, 0.37% active. AID 1251, 2008; in the data active = inhibition above about 30%
# Hck-Nef inh: inhibitors of Nef-activated human Hck kinase, primary screen, biochemical, Z-Lyte FRET, 384-well, Hck-YEEI. 220,000 tested, 0.68% active. Recombinant Hck-YEEI plus Nef, Z-Lyte FRET kinase assay. inhibition, % at 20 µM. Tyrosine-protein kinase HCK (Homo sapiens), P08631. AID 463187, 2010;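 active = Hck-Nef kinase inhibition above about 50%, limit read from the data; inactive = inhibition below that limit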;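 note: 0% = DMSO with Hck plus Nef and 100% = Hck alone without Nef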
# Target sequence (P08631 whole entry, looked up): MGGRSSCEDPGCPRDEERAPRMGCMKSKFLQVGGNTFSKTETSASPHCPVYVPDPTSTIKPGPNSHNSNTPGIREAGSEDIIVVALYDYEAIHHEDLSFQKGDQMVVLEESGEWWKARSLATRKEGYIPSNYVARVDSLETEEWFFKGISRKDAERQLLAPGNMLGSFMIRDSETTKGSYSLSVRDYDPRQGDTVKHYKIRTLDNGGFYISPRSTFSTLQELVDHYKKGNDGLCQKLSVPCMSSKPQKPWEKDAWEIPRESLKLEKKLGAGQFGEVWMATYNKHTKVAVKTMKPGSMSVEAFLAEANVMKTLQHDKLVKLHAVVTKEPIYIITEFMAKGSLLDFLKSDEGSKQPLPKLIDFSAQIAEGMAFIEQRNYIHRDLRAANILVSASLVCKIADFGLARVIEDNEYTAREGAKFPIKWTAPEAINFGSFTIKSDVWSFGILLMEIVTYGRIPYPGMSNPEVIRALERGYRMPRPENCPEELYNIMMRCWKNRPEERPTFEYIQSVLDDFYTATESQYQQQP
# EP2 modulator: EP2 receptor modulators, cAMP readout, primary screen, cell-based, HTRF cAMP, PGE2 stimulation. Prostaglandin E2 receptor EP2 subtype (Homo sapiens), P43116. EP2-expressing cells, cAMP HTRF FRET, PGE2 co-stimulation. induction, % at 25 µM. 260,000 tested, 0.83% active;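 active = compounds whose cAMP rise, as percent of the full-agonist control response, exceeds 60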;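 note: rat C6 glioma line stably carrying human EP2 under a CMV promoter; the protocol text gives 20 µM as final concentration; 100% = response of wells given 1 µM PGE2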
# p97 confirm: p97 ATPase inhibitors, retest, confirmation, biochemical. shares compounds with p97 ATPase inh. recombinant p97 ATPase, Kinase-Glo ATP luminescence. inhibition, % at 8 µM. 760 tested, 44% active;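 active = percent inhibition of p97 ATPase above a set limit, the primary screen's mean plus 3 SD, cut at about 15% in these data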;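 note: 0% = DMSO wells and 100% = wells lacking p97 protein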
# Active calls of the source: *; x = no result given; ! = not active in a repeat. Most compounds without a hit are left out; they make up all but 2.4% or so of the library.
SMILES,EP2 antag,p97 ATPase inh,Arbovirus anti,Hck-Nef inh,EP2 modulator,p97 confirm
CCn1c2ccccc2c2cc(NC(=O)CSc3nnc(-c4cccc(C)c4)o3)ccc21,6.9,15.3*,-5.2,-0.6,-150.0,23.7*
Nc1nc(N2CCOCC2)n[nH]1,-1.0,17.2*,1.0,15.9,-7.9,3.7
CC1C/C=C/C=C/C=C/C=C/C(O[C@@H]2O[C@H](C)[C@@H](O)[C@H](N)[C@@H]2O)CC2OC(O)(CC(O)CC3OC3/C=C/C(=O)O1)CC(O)C2C(=O)O (stereo partly specified),x,4.0,-1.7,0.7,28.8,x
CCOC(=O)c1sc(NC(=O)CSc2nc3cc4c(cc3cc2CC)OCO4)nc1C,9.8,x,x,x,-6.2,x
CCN(CC)C(=O)c1ccc(COc2ccccc2Cl)cc1,14.1,15.4*,-15.8,1.5,-8.0,-1.0
C=CCn1c(NC(=O)c2ccc(Br)o2)c(S(=O)(=O)c2ccccc2)c2nc3ccccc3nc21,16.8,20.2*,15.7,35.2,30.3,6.2
COc1ccc(Cl)cc1NC(=O)C/C(C)=N/NC(=O)Cc1ccccc1,5.8,15.1*,-8.8,16.5,18.8,5.9
CC(c1cccs1)N(Cc1ccco1)C(=S)Nc1ccccc1Cl (stereo unspecified),11.3,1.4,8.1,4.0,57.3,x
CCOc1ccc(C(=O)N(Cc2ccc3c(c2)OCO3)Cc2cc3ccc(OC)cc3[nH]c2=O)cc1,11.2,x,x,x,31.6,x
COc1ccc2nc(C)cc(SCC(=O)NNC(=O)COc3ccccc3)c2c1,x,15.3*,5.3,-1.5,3.7,9.7
CC1(C)OC(=O)C(=CNc2ccccn2)C(=O)O1,14.8,15.1*,x,15.0,-14.8,1.5
Cc1cc(C(C)(C)C)oc1C(=O)N(CC(=O)NC1CCCC1)c1ccc(F)cc1,14.6,-1.7,-8.4,1.7,1.4,x
COc1ccc(NC(=O)CSc2nnc(-c3ccccc3O)n2-c2ccccc2OC)cc1,11.5,x,x,x,-46.5,x
COc1ccc2ccc3c(c2c1)N=C[C@]1(O3)N(C)c2ccccc2C1(C)C,7.7,23.6*,12.6,1.5,21.9,2.1
CCOC(=O)c1c(N)n(CCOC(=O)c2cccs2)c2nc3ccccc3nc12,x,21.0*,3.2,28.3,-13.1,7.2
O=C(COc1cccc(NC(=O)c2ccccc2)c1)c1ccccc1,1.8,7.3,-0.5,16.9,-84.8,x
CCOc1ccccc1C(=O)Nc1cc(Cl)ccc1O,4.9,17.6*,-29.9,6.4,1.0,23.2*
Cc1[nH][nH]c(=O)c1C(c1ccc(-c2ccc(C(=O)O)cc2)o1)c1c(C)[nH][nH]c1=O,8.5,24.6*,-10.4,25.8,29.3,10.2
Cc1cccc2cc(C(c3nnnn3C3CCCCC3)N3CCOCC3)c(=O)[nH]c12 (stereo unspecified),11.3,x,x,x,-47.8,x
COc1ccc2cc(CN(CC3CCCO3)C(c3nnnn3C3CCCC3)C(C)C)c(=O)[nH]c2c1 (stereo unspecified),3.7,x,x,x,39.9,x
COc1ccc(-c2nc3ccc(NC(=O)c4ccco4)cc3[nH]2)cc1,13.7,x,x,x,-67.7,x
O=C1NC(=O)N(c2ccc(F)cc2)C(=O)/C1=C/c1ccc(N2CCOCC2)o1,10.3,x,x,x,-9.4,x
CCC(CNc1cc(OC)cc2cccnc12)NC1CCCCC1 (stereo unspecified),13.9,24.4*,x,-0.7,-25.3,6.8
Cc1cccc(Cn2c(NCCN(C)C)nc3c2c(=O)n(C)c(=O)n3C)c1,12.9,x,x,x,11.4,x
COc1ccc(Cl)cc1NC(=O)CN1CCC(c2nc3ccc(Cl)cc3[nH]2)CC1,13.5,x,x,x,-61.8,x
SMILES,EP2 antag,p97 ATPase inh,Arbovirus anti,Hck-Nef inh,EP2 modulator,p97 confirm
COc1cc(OC)cc(-c2nnc(SCC(=O)c3c(C)c(C)cc(C)c3C)o2)c1,10.7,x,x,x,4.9,x
CC(=O)OCC(=O)C1=CCC2C3CCC4=CC(=O)C=CC4(C)C3(F)C(OC(C)=O)CC12C (stereo unspecified),2.5,14.8*,12.3,16.8,-22.6,7.0
S=c1[nH]nc(C2CC2)n1Cc1ccccc1,3.1,49.6*,3.2,-28.6,22.0,8.9
CCCCOC(=O)CSc1nc(N)c(C#N)c(-c2ccc(OC)cc2)c1C#N,14.8,5.4,0.8,2.3,40.6,x
CC(=O)NC1(c2ccccc2F)CCN(Cc2cnc(N3CCCCC3)nc2)CC1,11.7,x,x,x,15.4,x
CCOCCCn1c(=NC(C)=O)c(C#N)cc2c(=O)n3cccc(C)c3nc21,13.9,2.3,x,35.7,-10.0,x
COCCNC(=O)Cn1cc(/C=C2\C(=O)NC(=S)N(c3cc(C)cc(C)c3)C2=O)c2ccccc21,7.8,x,x,x,-13.3,x
COc1cc(NCCCC(C)N)c2ncccc2c1 (stereo unspecified),10.4,15.2*,-39.9,1.8,3.7,8.3
CCC(CO)Nc1nc2ccc(Cl)cc2c2ccccc12 (stereo unspecified),7.0,-6.0,x,23.1,-20.7,x
COC(=O)c1sc(-c2ccc(Cl)cc2)cc1NC(=O)/C=C/C(=O)O,15.2,17.6*,x,10.7,-44.4,17.8*
Fc1ccc(Nc2nc(NCc3ccco3)c3ccccc3n2)cc1,21.3,27.5*,x,-9.7,-52.0,34.2*
CCOC(=O)C1=C(C)NC2=C(C(=O)CC(C)(C)C2)C1c1cc(OC)c(Br)cc1OC (stereo unspecified),14.6,x,x,x,16.1,x
COc1ccc([N+](=O)[O-])c(S(=O)(=O)c2ccccc2)n1,6.1,15.0*,x,17.4,-42.7,17.2*
CCC(c1nnnn1C1CCCCC1)N(Cc1cccs1)Cc1cc2ccc(C)c(C)c2[nH]c1=O (stereo unspecified),12.5,x,x,x,51.0,x
Cc1occc1-c1nnc(SCC(=O)c2c[nH]c3ccccc23)n1C,12.7,17.5*,3.4,4.1,22.3,28.6*
COc1ccc(-c2ccccc2)cc1NS(=O)(=O)c1cn(C)nc1C,14.4,x,x,x,-146.0,x
COCCOC(=O)C(CC(=O)O)NCc1ccco1 (stereo unspecified),6.7,15.5*,x,-8.0,11.8,2.3
COc1cccc(OC)c1CN(Cc1cccnc1)C1CC(C)(C)NC(C)(C)C1,6.9,x,x,x,-18.9,x
Cn1cc(C(=O)CCl)c2ccccc21,11.2,40.4*,-38.4,25.9,-17.1,46.6*
COc1ccc(N(/N=C2\Sc3ccccc3C2=O)C(C)=O)cc1,6.7,21.8*,-5.3,11.4,18.3,21.0*
Cc1[nH]n(-c2ccccc2)c(=O)c1/C=C1\C=NN=C1c1ccccc1,20.1,18.5*,x,20.8,-19.9,16.8*
Cc1cc(N/N=C/c2ccc(O)cc2O)nc(N2CCOCC2)n1,8.1,15.2*,x,13.1,-34.5,16.6*
COc1ccc(CNc2ncnc3c2[nH]c2ccccc23)cc1,60.4*,15.8*,x,12.0,-35.5,19.7*
C[N+]1(C)CCC(=C2c3ccccc3CC(=O)c3sccc32)CC1,6.2,19.2*,-3.3,0.8,9.8,13.9
COc1ccc2c(C(=O)CCl)c[nH]c2c1,8.3,35.6*,x,28.5,-9.6,42.8*
